# Experimental data as given in PubChem BioAssay AID1845225 (National Center for Advancing Translational Sciences (NCATS), 2023).
# Records with an inconclusive call do not appear. Unmarked numbers belong to inactive results. Calls follow the shape of the dose curve; as a rule, active = well fitted curve in the direction sought with a large enough effect; inconclusive = small, poorly fitted or top-dose-only effect, or effect the other way, or another doubt; inactive = no such curve, though single readings can be large or run the other way.
# Experiment: Confirmatory redox qHTS assay for identification of artifact compounds.
# Settings: Amplex Red/HRP redox cycling with DTT, fluorescence; series mostly up to 39 µM; redox activity vs DA3003: at the top concentration
# Description: PI: Alexander Tropsha Ph.D. UNC Eshelman School of Pharmacy University of North Carolina, Chapel Hill, North Carolina Hits from high-throughput screening (HTS) of chemical libraries are often false positives due to their interference with the assay detection technology. In response to this problem, we generated the largest publicly available library of chemical liabilities and developed a free webtool to predict HTS artifacts, both of which are described herein. More specifically, we generated, curated, and integrated HTS datasets for thiol reactivity, redox activity, and luciferase (firefly and nano) activity. Using these curated datasets, we developed and validated several Quantitative Structure-Interference Relationship (QSIR) models to predict nuisance behavior. […] These models were employed for virtual profiling of the National Center for Advancing Translational Science's (NCATS) in-house library, and 256 compounds for each assay were selected for the experimental validation of nuisance behavior. The BA for these external predictions ranged from 58 to 78% for compounds within the applicability domains of the models. […] The models developed in this study, along with aggregation models previously developed by our group (SCAM Detective) were implemented in "Liability Predictor," an online tool which may be used as part of chemical library design or for triaging HTS hits. Both the models and the curated datasets are publicly available at https://liability.mml.unc.edu/.
# PROTOCOL TABLE SEQUENCE No. (e.g., 1, 2, 3, etc.); […] (e.g., Cells, Incubation, Reagent, etc.); VALUE; DESCRIPTION. 1; Reagent; 3 uL; Amplex Red and HRP mixture. 2; Compounds and control; 16 nL; Kalypsis pin tool (Wako USA) equipped with a 1536-well pin head. 3; Incubation; 15 min. 4; Reagent; 1 uL; […]. 5; Incubation; 30 min. 6; Detection; Fluorescence, ViewLux microplate reader, 525 nm excitation, 598 nm emission. NOTES (numbers refer to Sequence numbers above) 1. 3 uL of a mixture containing Amplex Red (25 uM final concentration) and horseradish peroxidase (HRP; 250 mU/mL final concentration) in assay buffer (HBSS) was dispensed into all wells of a 1536-well assay plate (solid-bottom black plate; Greiner Bio One, Monroe, NC). 2. […] 3. 15 min. incubation at room temperature protected from light. 4. 1 uL of DTT (prepared fresh; final concentration 250 uM) was dispensed for a final assay volume of 4 uL. 5. Plates were centrifuged (121xg, 15 seconds) and incubated for 30 minutes at room temperature protected from light. 6. Samples were read for fluorescence (Ex/Em = 525(20)/598(25) nm) on a ViewLux CCD imager (PerkinElmer). Data were normalized to DMSO (0% activity) and DA3003 (10 uM final concentration; 100% activity) and the resulting percent inhibition data were fitted to a 4-parameter Hill equation using NCATS in-house software.
row,Compound,redox activity vs DA3003
1,CCOc1ccc(CNC(=O)CN2C(=O)CSc3c2c(C)nn3-c2ccccc2)cc1,1.23%
2,O=C(CN1C(=O)CCn2nc(-c3ccccc3)cc21)NCc1ccc(Cl)cc1,4.22%
3,CCOc1ccc(CCNC(=O)c2cnc3c(-c4ccccc4)c(C)nn3c2C)cc1OCC,3.51%
4,O=C(Nc1nnc(S(=O)(=O)N2CCCC2)s1)c1ccccc1Cl,-0.529%
5,Cc1cc(C)cc(-n2ccn(Cc3ccc(F)cc3)c(=O)c2=O)c1,0.558%
6,O=C(Nc1onc2c1CCCC2)c1ccc(Cl)cc1,-0.563%
7,Cc1ccc(OCCn2c(CCNC(=O)c3c(F)cccc3F)nc3ccccc32)cc1,0.522%
8,CC(=O)N1CCC(C(=O)Nc2nnc(C(C)C)s2)CC1,-0.394%
9,O=C1c2ccccc2C(=O)N1c1cnc2ccccc2c1,-0.944%
10,COc1cc2nc(N3CCCCC3)nc(NC3CCN(Cc4ccccc4)CC3)c2cc1OC,16.6%
11,Cc1ccc(Cl)cc1N1C(=O)N(Cc2ccc(C#N)cc2)c2ccccc2S1(=O)=O,-1.31%
12,O=C(Nc1cc2c(cc1C(=O)c1ccccc1Cl)OCCO2)c1ccc(Br)cc1,-0.336%
13,O=C(CSc1nnc2scc(-c3ccc(Cl)cc3)n12)Nc1cccc(C(F)(F)F)c1,-0.385%
14,COc1cc2c(NC3CCN(C)CC3)nc(N3CCCN(C)CC3)nc2cc1OCCCN(C)C,12.6%
15,CCCCCC(O)/C=C/C=C\CCCCCCCC(=O)O (stereo not given),-1.07% [at 0.303 µM]
16,CCCCN1C(=O)c2[nH]nc(-c3ccccc3O)c2C1c1ccc(C(C)(C)C)cc1 (stereo not given),1.59%
17,Cc1oc(-c2ccccc2)nc1CNC(=O)Nc1ccccc1,-0.859%
18,CCOc1ccc(C[C@H]2NC(=O)CCSSC[C@@H](C(=O)N3CCC[C@H]3C(=O)N[C@@H](CCCN)C(=O)NCC(N)=O)NC(=O)[C@H](CC(N)=O)NC(=O)[C@H]([C@@H](C)O)NC(=O)[C@H]([C@@H](C)CC)NC2=O)cc1,18.2%
19,COc1ccc(C2C(C(=O)Nc3ccccc3)=C(C)Nc3c(C(=O)Nc4ccccc4)cnn32)cc1 (stereo not given),2.35%
20,COc1cc2c(NC3CCN(C(C)C)CC3)nc(N3CCCN(C)CC3)nc2cc1OCCOCCN(C)C,12.3%

row,Compound,redox activity vs DA3003
1,COc1ccc(C(=O)O)cc1Nc1nc2ccc(C)cc2n2cnnc12,-0.298%
2,COc1ccc(Cn2c(C(=O)O)c(CNC3CCCC3)c3ccc(C)cc32)cc1,3.9%
3,COc1ccc(C(CNC(=O)c2oc3cc(C)c(C)cc3c2C)N2CCCCC2)cc1 (stereo not given),3.53%
4,Cc1ccccc1NC(=O)Cn1c(=O)n(CCc2ccccc2)c(=O)c2sc3ccccc3c21,0.765%
5,Cn1cc(CN(C(=O)Nc2ccc(Cl)c(Cl)c2)C2CCCCC2)c2ccccc21,-1.12%
6,O=C(NC1CCCCCC1)c1ccc(CS(=O)c2ccc(Br)cc2)o1 (stereo not given),9.24%
7,Cc1ccc(C)c(NC(=O)CC2NCCNC2=O)c1 (stereo not given),-0.0323%
8,O=C(NCCSc1c(-c2ccc(Br)cc2)[nH]c2ccccc12)c1ccc(S(=O)(=O)N2CCOCC2)cc1,0.987%
9,CCOc1ccc(C(=O)c2cn(CC(=O)Nc3cc(OC)ccc3OC)c3cc(OC)c(OC)cc3c2=O)cc1,7.18%
10,O=C(NCCc1csc(-c2cccc(F)c2)n1)C(=O)Nc1cc(F)ccc1F,-1.07%
11,CN1C(CC(=O)c2ccccc2)CCCC1CC(O)c1ccccc1 (stereo not given),-0.636%
12,O=C(CCC(=O)N1CCSc2ccccc21)Nc1ccc(Cl)cc1,1.2%
13,COc1ccc(OC)c(NC(=O)Cn2c(=O)n(CC3CCCO3)c(=O)c3cc(OC)c(OC)cc32)c1 (stereo not given),6.23%
14,Cc1ccc(OCCn2c(CCNC(=O)OC(C)(C)C)nc3ccccc32)cc1,2.68%
15,COc1cc(OC)c(NC(=O)C(c2ccccc2)N2Cc3ccccc3C2=O)cc1Cl (stereo not given),1.62%
16,O=C(CCn1c(=O)c2cccn2c2cccnc21)N1CCN(c2ccccc2F)CC1,3.64%
17,Nc1ccc(F)cc1F,-1.05%
18,CCc1ccc(CN(Cc2ccco2)C(=O)c2ccc(OC)cc2)cc1,2.42%
19,CC(C)C[C@H](NC(=O)[C@@H](Cc1c[nH]c2ccccc12)NC(=O)[C@H](Cc1ccc(O)cc1)NC(=O)[C@H](CO)NC(=O)[C@H](Cc1c[nH]c2ccccc12)NC(=O)[C@H](Cc1cnc[nH]1)NC(=O)[C@@H]1CCC(=O)N1)C(=O)N[C@@H](CCCN=C(N)N)C(=O)N1CCC[C@@H]1C(=O)NCC(N)=O,9.85%
20,COC(=O)c1ccccc1NC(=O)[C@H]1O[C@@H]2OC(C)(C)O[C@@H]2[C@H]2OC(C)(C)O[C@H]21,5.32%
